Laboratory results published in paper PMC9838217, “Structure of SALL4 zinc finger domain reveals link between AT-rich DNA binding and Okihiro syndrome”.
Changes are numbered by the printed parent chain.

What follows are sequences tested against T1, SALL4 ZFC4 R900W (HT-SELEX) (Mus musculus, UniProt Q8BX22 870-940, R900W) (assay: HT-SELEX; high values mean tight binding). Conditions: protein: recombinant; vector His6-GST; dsDNA, one strand shown.
T1 sequence: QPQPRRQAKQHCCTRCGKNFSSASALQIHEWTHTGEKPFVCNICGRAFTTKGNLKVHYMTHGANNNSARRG
Method in brief: (§1)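 Purified recombinant mouse SALL4 zinc finger cluster 4 (residues 870–940, 1 µg) was incubated with library DNA (1.5 µg first cycle, 200 ng later) in 100 µl buffer (10 mM Tris–HCl pH 7.5, 50 mM NaCl, poly(dI-dC), DTT) for 10 min at room temperature. Ni2+ bead-captured complexes were washed, PCR-amplified and reselected for up to 6 cycles, in triplicate, then MiSeq-sequenced and scanned for 6-mers. Binding signal is each canonical k-mer's read fraction as fold change versus the initial random library.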

Row | Sequence | binding signal [fold-change vs cycle 0]
1 | AACTGA | 1.44 ± 0.0702
2 | AAGGTA | 1.59 ± 0.0717
3 | CCTATA | 1.4 ± 0.0411
4 | ACTTGA | 1.5 ± 0.0479
5 | ACATGT | 1.4 ± 0.0207
6 | CATGAA | 1.4 ± 0.0692
7 | CTCTTC | 1.24 ± 0.0397
8 | CAAGTA | 1.42 ± 0.0751
9 | GTAGCA | 0.74 ± 0.0284
10 | AAGATG | 1.5 ± 0.0687
11 | ACCAGT | 0.969 ± 0.0358
12 | AAGGGT | 1.01 ± 0.023
13 | AATCCT | 1.58 ± 0.0929
14 | AGTTAC | 1.56 ± 0.0396
15 | CGAGAG | 0.515 ± 0.0447
16 | GAGGAA | 1.03 ± 0.0537
17 | AAGGAT | 1.72 ± 0.118
18 | CATTGA | 1.39 ± 0.0271
19 | GCTTCC | 0.454 ± 0.0368
20 | ATAAAC | 2.02 ± 0.13

Row | Sequence | binding signal [fold-change vs cycle 0]
21 | AACAAC | 1.26 ± 0.0286
22 | AATGCA | 1.11 ± 0.069
23 | AGTCAG | 0.958 ± 0.0579
24 | ACCTTC | 0.982 ± 0.0475
25 | AGGTAA | 1.58 ± 0.118
26 | GAAAAC | 1.19 ± 0.062
27 | ACTAGG | 1.01 ± 0.0248
28 | CAATTA | 1.83 ± 0.147
29 | CTCGAG | 0.548 ± 0.0598
30 | ACTTCA | 1.53 ± 0.0862
31 | ATTTCA | 1.87 ± 0.0758
32 | AATACC | 1.33 ± 0.0245
33 | AACTAG | 1.4 ± 0.0768
34 | CCCTTC | 0.614 ± 0.0191
35 | AGCATA | 1.27 ± 0.0243
36 | ACGAAG | 0.869 ± 0.0387
37 | AATCAG | 1.38 ± 0.0901
38 | GATCAA | 1.36 ± 0.014
39 | ATGTAG | 1.41 ± 0.0727

Each sequence was assayed against T2, SALL4 ZFC4 G921D (HT-SELEX) (Mus musculus, UniProt Q8BX22 870-940, G921D) (assay: HT-SELEX; high values mean tight binding). Conditions: protein: recombinant; vector His6-GST; dsDNA, one strand shown.
T2 sequence: T1 sequence with W31R, G52D
Method in brief: as §1

Row | Sequence | binding signal [fold-change vs cycle 0]
40 | ACTTGA | 1.41 ± 0.0888
41 | CAAGTA | 1.34 ± 0.0943
42 | GTAGCA | 0.817 ± 0.0421
43 | ACCAGT | 0.994 ± 0.0294
44 | AGTTAC | 1.49 ± 0.117
45 | CGAGAG | 0.628 ± 0.0528
46 | CATTGA | 1.35 ± 0.0347
47 | GCTTCC | 0.567 ± 0.0502
48 | ATAAAC | 1.76 ± 0.163
49 | AACAAC | 1.25 ± 0.0618
50 | AATGCA | 1.15 ± 0.0324
51 | ACCTTC | 1 ± 0.0224
52 | CAATTA | 1.71 ± 0.164
53 | CTCGAG | 0.638 ± 0.046
54 | ATTTCA | 1.7 ± 0.117
55 | CCCTTC | 0.653 ± 0.0312
56 | ACGAAG | 0.9 ± 0.0184
